Data on 40 sequences can be found in the OligoGym collection.
Note: reference of the scale not given here.

The first assay addresses PSKH2. The assay is described as follows: pooled miR-30 sensor sort-seq; sequence = guide strand. The settings on record: shRNA.
The sequence TAGAAGACTGTGCAGATCCAGG displayed a sensor-assay potency score (higher = more potent) of -0.858. Still for that read-out and setting: for TACCATGTAAACTTGATCCTCA the value was 0.763; for TTTGTGAGAATAATGTGACTTA, 0.516. In the case of TTGCCTTTCAGAATCTTCCTGT, the sensor-assay potency score (higher = more potent) is 0.856.

Sequence TTACCATGTAAACTTGATCCTC displayed a sensor-assay potency score (higher = more potent) of -0.301. Same read-out and setting: for TTGACCTTCGTGCTTGGCCCAA the value was -1.26; for AAATTTTCGACTCTTCACCTGG, 0.215; for TTGTCTATAAAGTCCTTCGCCA, -0.69. On the same count and under the same terms, for TTTTCGACTCTTCACCTGGATG the value was -1.22; for TAGTTTGTCTATAAAGTCCTTC, -0.109.

The target of another assay is PSMB6. The description is as above. The settings on record: shRNA.
In the case of TTGTTCTGGAGTCCGCCCCCAG, the sensor-assay potency score (higher = more potent) was -1.38. Same read-out and setting: the result for TTGTCAGTCACTCGATTGGCGA reads -1.6; that for TTAAATTTTGCATCAGTACAGG, -0.777; that for GTATCGGTAACACATCTCCTTA, -1.65. In the case of TATCGGTAACACATCTCCTTAA, the sensor-assay potency score (higher = more potent) was -0.95. TAGGTAGCATCAACATAGCCAT displayed a sensor-assay potency score (higher = more potent) of -0.545. On the same count and under the same terms, for TCAGCTTGTCAGTCACTCGATT the value was -0.432; for TTCAATGCTGTGGAAACCGAGC, -0.63. For TTGCAGACACTCTTCCTTGGTC, the sensor-assay potency score (higher = more potent) was -0.171. In turn, TCGTGAATAGGTGTCAGCTTGT returned a sensor-assay potency score (higher = more potent) of -0.101. Sequence TAGCCATAGATGTAGGAGCTCC came in with a sensor-assay potency score (higher = more potent) of -0.837.

With AATGCTGTGGAAACCGAGCTGG, the sensor-assay potency score (higher = more potent) is -0.331.

Another assay addresses PSMC1. The assay is described as above. The settings on record: shRNA.
For the sequence TTGTGGTTGAGCAGGACCGAGC, the sensor-assay potency score (higher = more potent) is -1.36. As to TTCAGCAGTTCCAACATTGTTC, the sensor-assay potency score (higher = more potent) is -0.616.

AACTTCAGTAATTTTAACCGGC: the sensor-assay potency score (higher = more potent) came out at 0.102. The sequence TTGCCTTGATGTCAGCACCAGA displayed a sensor-assay potency score (higher = more potent) of -0.927. Same read-out and setting: for TTGTCCTTGTCATCCTTCTTGC the value was -0.829; for AATATCTGCATAGGTCTCCTGG, -0.497; for TAATTCTCTCTAACTTCAGTAA, -0.505. Take TTGAGCAGGACCGAGCAGCCAG: the sensor-assay potency score (higher = more potent) is -1.07. Same read-out and setting: the result for TTTCTTGTCCTTGTCATCCTTC reads 0.111; that for TTTAATTCTCTCTAACTTCAGT, -0.456. In turn, TAATGGTTTCATTTGTTCCTGA yielded a sensor-assay potency score (higher = more potent) of -0.172.

For a further assay, the target named is PSMD14. Described as above. The conditions noted are these: shRNA.
On to TATCTTCTTCTTCTACAGCCTT, for which the sensor-assay potency score (higher = more potent) is -0.722. On the same count and under the same terms, the result for TTAGCAACATCTTCTGTTCCAG reads 0.0236. The same measure, in the same setting: the result for ATCTTCTTCTTCTACAGCCTTA reads -0.913; that for TACATCCACATGTTCCTCCAAA, -0.84. Still for that read-out and setting: the result for TAGCAACATCTTCTGTTCCAGT reads -0.472; that for TTAACATTTTTAACAGTGCCAG, -1.04; that for TAGCTTGGAACACTGGATCAAC, -0.999.
